This passage reports activation results from PubChem BioAssay AID1117280 (The Scripps Research Institute Molecular Screening Center, 2014).

Among all 1,100 compounds or so, fewer than 10 were called active. The list is a sample of the results. Values without a mark were called inactive.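 The calls were made as follows: active = mean activation above a set limit taken from the earlier primary screen (cut at about 11% in these data); inactive = the rest.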

The assay addresses Transthyretin (Homo sapiens) (UniProt P02766). Description: compounds raising TTR promoter-driven luciferase – cell-based, luminescence, SH-SY5Y, triplicate, confirmation (AID 1117280).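 Also: 0% = DMSO-treated cells and 100% = recombinant Lucia luciferase without cells.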 The settings on record: SHSY5Y TTR promoter Gaussia luciferase, at 16.7 µM, stronger effect = higher value, 100% = purified Lucia enzyme wells, no cells.
For `CCOc1ccccc1NC(=O)COc1ccc(S(=O)(=O)N2CCCC2)cc1`, the activation was 1.24%.

For the compound `Cc1cccc(C)c1NC(=O)CN1C(=O)C(C)Oc2ccccc21` (stereo unspecified), the activation was -0.02%.

Turning to `CCOc1ccc(N=C2NC(=O)S/C2=C\c2ccc(O)cc2)cc1`, the activation is -2.11%.

On to `Nc1nc(SCC(=O)Nc2ccc(Cl)c([N+](=O)[O-])c2)n[nH]1`, for which the activation was 0.36%.

For the compound `N=c1ccn(CC(=O)NC(N)=O)c2ccccc12`, the activation is 11.7% (active).

In the case of `COc1cc(N2C(=O)CC3(CCCC3)CC2=O)cc(OC)c1OC`, the activation is 0.03%.

Regarding `CCCCc1cc(=O)oc2cc(C)cc(OCc3nn[nH]n3)c12`, the activation was 0.29%.

As to `C(=N\n1cnnc1)/c1cccnc1`, the activation is 0.91%.

For `Cc1cccc(N2C(=O)CC(SC(N)=Nc3ccccc3)C2=O)c1` (stereo unspecified), the activation is -0.45%.

With `O=S(=O)(NCCCN1CCOCC1)c1ccc(F)c(Cl)c1`, the activation is 1.67%.

In the case of `COC(=O)c1cnn2c(C(F)(F)F)cc(-c3ccco3)nc12`, the activation is -0.89%.

On to `CCOc1ccc(NC(=O)COc2ccc(S(=O)(=O)N3CCCC3)cc2)cc1`, for which the activation is -0.08%.

With `O=C(NCCCNC(=O)c1ccccc1Cl)c1cnccn1`, the activation is -0.49%.

`CCOC(=O)c1c(-c2ccccc2)oc2ccc(OCC(N)=O)cc12`: the activation is -0.6%.

Regarding `N#Cc1cccc(CN2CCC(=O)N(CCO)CC2)c1`, the activation is 0.71%.

For `COc1cc(C(C)=O)ccc1OC(C)C(=O)Nc1ccc(S(=O)(=O)N2CCCC2)cc1` (stereo unspecified), the activation was 0.49%.

For `Cc1c(C#N)c(NC(=O)c2ccccc2)n(Cc2ccccc2)c1C`, the activation was 0.46%.

Consider `CCCCN(C)CCNC(=O)C1CCCN(S(=O)(=O)c2cccc3nsnc23)C1` (stereo unspecified), for which the activation was 0.58%.

Turning to `C/C(CC(=O)Nc1ccc(N(C)C)cc1)=N\NC(=O)c1ccccc1F`, the activation was 0.83%.

Regarding `O=C(NNC(=O)c1cc(S(=O)(=O)N2CCCCC2)ccc1Cl)c1ccccc1O`, the activation is 0.18%.

Take `CCOC(=O)c1cc(-c2ccc(Cl)s2)nc2c1c(C)nn2C`: the activation was 0.17%.

Consider `Brc1ccc(/C=N/N2CCN(C3c4ccccc4-c4ccccc43)CC2)s1`, for which the activation is -0.21%.

As to `Cc1nc(-c2ccc(Cl)cc2)sc1C(=O)NN`, the activation was 1.27%.

Turning to `COc1ccc(C2c3ccc(O)cc3Oc3ncn(CCCO)c(=N)c32)cc1OC` (stereo unspecified), the activation was -0.83%.

With `O=S(=O)(NCc1ccccc1Br)c1ccccc1Br`, the activation is -0.25%.

In the case of `Cc1cc(C)c2nc3nc(C)cc(C)c3c(N)c2c1`, the activation was 9.48%.

For `O=C(CCC(=O)c1cccs1)NCc1ccccc1`, the activation is -0.16%.

On to `O=C(O)C1OC(C(=O)O)C2C1C(F)(F)C2(F)F` (stereo unspecified), for which the activation was 0.77%.

As to `CCCCCc1ccc(-c2cn(Cc3ccc4ccccc4c3)nn2)cc1`, the activation was -0.98%.

For `Cc1c(NS(=O)(=O)c2ccc(NC3CCCC3)c([N+](=O)[O-])c2)c(=O)n(-c2ccccc2)n1C`, the activation is -1.51%.

As for `C=C1C(C(C)C)N(C)C2=NC(c3ccccc3)CC(=O)N12` (stereo unspecified), the activation was 0.07%.

For the compound `O=C(O)Cn1c(Cc2ccccc2)nc2ccccc21`, the activation is -0.81%.

Take `COc1ccc(-c2oc3ncn(Cc4ccco4)c(=N)c3c2-c2ccc(OC)cc2)cc1`: the activation is -0.27%.

Take `O=C1c2cccc(OCC(=O)N3N=C(c4cccs4)CC3c3ccc(F)cc3)c2CCN1Cc1ccccc1` (stereo unspecified): the activation was -0.93%.

In the case of `CSCCC(NC(N)=O)C(=O)N(C)CC(=O)Nc1ccc(C)cc1` (stereo unspecified), the activation is -0.85%.

With `Cc1ccc(CN2CCCOCCS2(=O)=O)cc1`, the activation was 0.01%.

In the case of `O=C(Nc1ccccc1C(=O)N1CCCCCC1)c1ccccc1Cl`, the activation is 0.38%.

On to `CC(C)(C)C1CCC(OC(=O)CCC(=O)Nc2ccccc2)CC1` (stereo unspecified), for which the activation was -1.07%.

On to `O=C(NC(=O)c1ccccc1N1CCCCC1)Nc1ccc(Br)cc1`, for which the activation is 0.23%.

Consider `COc1ccccc1N1CCN(Cc2cc(OC)c3c(c2)OCO3)CC1`, for which the activation is 1.03%.

As to `CCCCOCCCNC(=O)C[C@H]1C[C@@]2(C(=O)OC)C(=C[C@H](C(C)(C)C)O[C@@H]2C)N(CCc2ccc(OC)c(OC)c2)C1=O`, the activation is -0.4%.

As for `COc1cccc(-c2cnc(C(O)c3ccccc3OC)[nH]2)c1` (stereo unspecified), the activation is -0.09%.

For the compound `Cc1cc(C)c(C#N)c(N2CCC(C(N)=O)CC2)n1`, the activation is -0.71%.

For the compound `O=C(CS(=O)(=O)c1ccccc1)Nc1ccc(S(=O)(=O)Nc2ccccn2)cc1`, the activation was -0.26%.

On to `C[C@H](NC(=O)C1CCN(S(=O)(=O)c2ccccc2)CC1)C(=O)NCc1ccccc1`, for which the activation was -0.18%.

Take `COc1ccc(S(=O)(=O)NCC(=O)NCc2cc(=O)n(C)c(=O)n2C)cc1F`: the activation was -0.18%.

Turning to `Cc1ccccc1/[N+]([O-])=C/c1ccncc1`, the activation is 0.64%.

As to `Cn1cc(CN2CCCC(CO)C2)c(-c2ccc(Oc3ccccc3)cc2)n1` (stereo unspecified), the activation is 2.56%.

Take `CC(C)NC(=O)c1ccc(Sc2ccccc2)c([N+](=O)[O-])c1`: the activation was -0.62%.

With `O=C(NNC1=NCCC1)c1cccc(S(=O)(=O)N2CCCCC2)c1`, the activation was 0%.

Regarding `O=C(Nc1cccc(O)c1)c1ccc(C(=O)c2ccccc2)o1`, the activation was -1.44%.
